Laboratory results taken from PubChem BioAssay (EPA / NIEHS).
“And” between values parts separate entries of the source, which are not always exact repeats. Identical values can stand only once. The source holds several records for some structures; these can differ, active in one and inactive in another. The source made the active and inactive calls. How the source made its calls: active means hit-call score of the fitted dose curve at least 0.9, where 1 is the maximum; inactive means score below 0.9.

experiment: ATG_NRF2_ARE_CIS: Attagene CIS-FACTORIAL HepG2 Assay for human Nuclear Factor Erythroid 2 Related Factor 2 (NFR2) response to Antioxidant Response Elements (ARE) (AID 2282992); details: HepG2 Attagene ARE/NRF2 reporter, transcription factor activity; actives raise or lower the signal
Procedure: ATG_CIS is a cell-based, multiplexed-readout assay that uses HepG2, a human liver cell line, with measurements taken at 24 hours after chemical dosing in a 24-well plate.ATG_NRF2_ARE_CIS is one of 52 assay component(s) measured or calculated from the ATG_CIS assay. It is designed to make measurements of mRNA induction, a form of inducible reporter, as detected with fluorescence intensity signals by Reverse transcription polymerase chain reaction (RT-PCR) and Capillary electrophoresis technology.Data from the assay component ATG_NRF2_ARE_CIS was analyzed into 1 assay endpoint. This assay endpoint, ATG_NRF2_ARE_CIS, was analyzed with bidirectional fitting relative to DMSO as the negative control and baseline of activity. Using a type of inducible reporter, measures of mRNA for gain or loss-of-signal activity can be used to understand the reporter gene at the transcription factor-level as they relate to the gene NFE2L2. Furthermore, this assay endpoint can be referred to as a primary readout, because this assay has produced multiple assay endpoints where this one serves a reporter gene function. To generalize the intended target to other relatable targets, this assay endpoint is annotated to the dna binding intended target family, where the subfamily is basic leucine zipper.
Human liver HepG2 cells are transiently transfected with multiple reporter transcription units (MRTUs) in 6-well plates using FuGene 6 reagent (Roche; 3 ml FuGene/1 mg DNA). The MRTU constructs are regulated by a cis-regulating element (promoter). […] A major difference between the CIS and TRANS system is that in CIS activities of endogenous TFs are measured, whereas the TRANS assay evaluates changes in activities of exogenous, chimeric NR-Gal4 proteins. […] At the end of 24 hour incubation, total RNA was isolated using TriZol reagent (Invitrogen). The isolated RNA is then reverse-transcribed using oligo(dT) primer and Mo-MLV reverse transcriptase (Invitrogen) with DNAse I (Ambion) treatment for 30 min. The one-tenth of the produced cDNA was amplified by PCR using Taq DNA polymerase (Invitrogen) and two reporter sequence-specific primers. The PCR products were fluorescently labeled by primer extension with 6-arboxyfluorescein (6-FAM) 5'-labeled reporter sequence-specific primer (2 min at 95 C, 20 s at 68 C and 10 min at 72 C) and these products were digested with 5U of HpaI (New England Biolabs) for 2h at 37 C. The fragments were purified using Qiaquick PCR columns (Qiagen), analyzed on an ABI 3130xL genetic analyzer (Applied Biosystems) with peak positions identified by using a set of X-rhodamine (ROX)-labeled MapMarker1000 molecular weight standards (BioVentures). The raw capillary electrophoresis data was processed using Attagraph software (Attagene).

Row | Compound | outcome | AC50
1 | CCCCOC(=O)C(C)Oc1ccc(Oc2ccc(C(F)(F)F)cn2)cc1 (stereo not given) | inactive | –
2 | CCCCOC(=O)[C@@H](C)Oc1ccc(Oc2ccc(C(F)(F)F)cn2)cc1 | inactive | –
3 | CC(C)(C)[C@@H](O)[C@@H](Cc1ccc(Cl)cc1)n1cncn1 | – | 13.4 µM (active)
4 | c1ccc(Nc2ccccc2)cc1 | – | 123 µM (active) and 30.4 µM (active)
5 | CCNc1nc(N)nc(Cl)n1 | inactive | –
6 | CC(C)(c1ccc(O)cc1)c1ccc(O)cc1 | inactive | –
7 | Oc1ccc(C(c2ccc(O)cc2)C(Cl)(Cl)Cl)cc1 | inactive | –
8 | c1ccc2[nH]c(-c3cscn3)nc2c1 | inactive | 149 µM (active)
9 | COCCO | inactive | –
10 | CCOC(=O)[C@H](C)Oc1ccc(Oc2nc3ccc(Cl)cc3o2)cc1 | – | 50 µM (active)
11 | COC(=O)c1c(Cl)nn(C)c1S(=O)(=O)NC(=O)Nc1nc(OC)cc(OC)n1 | inactive | –
12 | CCC(C)OC(=O)N1CCCCC1CCO (stereo not given) | inactive | 44.4 µM (active)
13 | O=C(c1ccccc1)C1CCCCC1 | inactive | –
14 | COc1nc(C)nc(NC(=O)NS(=O)(=O)c2ccccc2OCCCl)n1 | inactive | 6.85 µM (active)
15 | CCCN(CCC)C(=O)SCC | inactive | –
16 | CC(=O)[C@H]1CC[C@H]2[C@@H]3CCC4=CC(=O)CC[C@]4(C)[C@H]3CC[C@]12C | inactive | 33.4 µM (active) and 16.3 µM (active)
17 | C#CCOC(=O)[C@@H](C)Oc1ccc(Oc2ncc(Cl)cc2F)cc1 | inactive | –

Row | Compound | outcome | AC50
18 | N#CSCSc1nc2ccccc2s1 | inactive | 2.89 µM (active)
19 | CCOC(=O)c1ccc(O)cc1 | inactive | –
20 | CC(C)CCCCCCc1ccc(O)cc1 | inactive | 8.96 µM (active) and 11.1 µM (active) and 9.16 µM (active)
21 | C[C@]12C[C@H](O)[C@H]3[C@@H](CCC4=CC(=O)CC[C@@]43C)[C@@H]1CC[C@@H]2C(=O)CO | inactive | –
22 | O=C(O)c1ccccc1 | inactive | –
23 | CCC(O)=C1C(=O)CC(C(=O)O)CC1=O (stereo not given) | – | 35.6 µM (active)
24 | CC(=O)S[C@@H]1CC2=CC(=O)CC[C@]2(C)[C@H]2CC[C@@]3(C)[C@@H](CC[C@@]34CCC(=O)O4)[C@H]12 | inactive | 100 µM (active)
25 | COC(=O)c1ccccc1S(=O)(=O)NC(=O)Nc1nc(OC(F)F)cc(OC(F)F)n1 | inactive | –
26 | CCCOC(=O)c1ccc(C(=O)OCCC)nc1 | inactive | –
27 | CSC(=O)c1cccc2nnsc12 | inactive | –
28 | C=CCOC(Cn1ccnc1)c1ccc(Cl)cc1Cl (stereo not given) | – | 5.64 µM (active)
29 | CC1(C)C(C=C(Cl)Cl)C1C(=O)OCc1cccc(Oc2ccccc2)c1 (stereo not given) | – | 6.5 µM (active)
30 | CCN(CC)C(=O)c1cccc(C)c1 | inactive | –
31 | CN(C)C(=O)Nc1ccc(Cl)c(Cl)c1 | – | 23.6 µM (active) and 13.1 µM (active)
32 | CCN(Cc1c(F)cccc1Cl)c1c([N+](=O)[O-])cc(C(F)(F)F)cc1[N+](=O)[O-] | – | 4.28 µM (active)
33 | CCCCOCCOCCOCc1cc2c(cc1CCC)OCO2 | – | 7.81 µM (active)
